Laboratory results: PubChem BioAssay AID540317 (National Center for Advancing Translational Sciences (NCATS), 2011)
The whole screen tested about 390,000 compounds, of which about 2,200 (0.56%) were called active. Not shown: some 3% with an inconclusive outcome. Calls follow the shape of the dose curve; as a rule, active = well fitted inhibition curve with a large enough effect; inconclusive = small, poorly fitted or top-dose-only effect; inactive = no such curve, though single readings can be large or run the other way. The list comes from a sample in which actives are over-represented; it also holds similar structures and randomly drawn compounds.

What follows are compounds tested against Chromobox protein homolog 1 (Homo sapiens) (UniProt P83916) (assay: HTS for Inhibitors of HP1-beta Chromodomain Interactions with Methylated Histone Tails). Conditions: AlphaScreen HP1-beta / biotin-H3K9me3 peptide binding; series mostly up to 114 µM; activity change, negative = inhibition: at the top concentration.
Procedure, shortened: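 AlphaScreen: HP1-beta (50 nM) preformed 30 min with biotin-H3(1-18)K9me3 peptide (50 nM) in PBS pH 7.4, 0.01% Tween-20. Compound added for 30 min at RT, then streptavidin donor/nickel chelate acceptor beads (10 ug/mL) for 30 min.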
Also: nearly all actives have a fitted effect of over 70% in size.
Potency is read from the fitted curve at half-maximal effect.

Sequence of Chromobox protein homolog 1 (Homo sapiens) (P83916 whole entry, looked up): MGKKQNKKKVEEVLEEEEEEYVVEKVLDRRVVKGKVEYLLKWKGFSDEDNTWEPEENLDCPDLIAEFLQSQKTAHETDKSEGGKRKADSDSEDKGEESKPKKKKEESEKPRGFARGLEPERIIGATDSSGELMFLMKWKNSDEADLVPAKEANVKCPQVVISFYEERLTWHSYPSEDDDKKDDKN

SMILES | activity change, negative = inhibition | Potency
CCN(CC)S(=O)(=O)c1cccc(NC(=O)c2ccc(S(=O)(=O)N3CCCC3)cc2)c1 | 42.7% (inactive) | 
Cc1ccc(OCC(=O)Nc2ccc(Cl)c(-c3nc4ccccc4[nH]3)c2)cc1C | 41.1% (inactive) | 
COc1ccccc1N1CCN(C(CNC(=O)C(=O)NCc2ccc(C)cc2)c2cccnc2)CC1 (stereo not drawn) | 40.3% (inactive) | 
O=[N+]([O-])c1ccc(N2CCN(c3ccc(O)cc3)CC2)c(Cl)c1 |  | 50.1 µM (active)
CCOc1ccc(S(=O)(=O)c2cn(Cc3ccc(OC)cc3)c3ccc(F)cc3c2=O)cc1 | 43.2% (inactive) | 
COc1cc2c3c(c1)/C(=C1/SC(=S)NC1=O)C(=O)N3C(C)(C)C=C2C |  | 10 µM (active)
COc1ccc(-c2nnc(SCC(=O)Nc3ccc(C(C)C)cc3)nc2-c2ccc(OC)c(OC)c2)cc1OC | 25% (inactive) | 
O=C(Nc1cccc2cccnc12)c1cccc2c(Br)cccc12 | 44.8% (inactive) | 
Cc1nnc(N2CCCC(C(=O)NCCN(C)C)C2)c2nn(-c3ccccc3)c(C)c12 (stereo not drawn) | 40.3% (inactive) | 
COc1ccc(N(C)C(=O)C2CCN(S(=O)(=O)c3cc(Br)cc4c3N(C(C)=O)CC4)CC2)cc1 | 20.3% (inactive) | 
O=C(CN1CCCCCC1)Nc1ccc(Br)cc1Br | 121% (inactive) | 
COc1cccc(-c2nc(S(=O)(=O)c3ccc(C)cc3)c(NCc3ccccc3)o2)c1 | 76.4% (inactive) | 
CC(=O)Oc1ccc(OC(C)=O)c2c1C1C=CC2CC1 |  | 89.1 µM (active)
Cc1cccc(N2CCN(C(=O)c3ccccc3NC(=O)C3CCCCC3C(=O)O)CC2)c1 (stereo not drawn) | 23.8% (inactive) | 
CC(=O)N1CCCc2cc(S(=O)(=O)Nc3ccc(Cl)cc3F)ccc21 | 4.63% [at 57 µM] (inactive) | 
C=CC1=C(C(=O)O)N2C(=O)[C@@H](NC(=O)/C(=N/OCC(=O)O)c3csc(N)n3)[C@H]2SC1 |  | 14.1 µM (active)
CCc1nc2nc(C)cc(Nc3ccc(F)c(Cl)c3)n2n1 | 26.4% (inactive) | 
O=S(=O)(c1ccccc1)c1nc(-c2ccc(Cl)cc2Cl)oc1N1CCCCC1 | -21.6% [at 57 µM] (inactive) | 
O=C(O)C(c1ccccc1)N1C(=O)/C(=C\c2ccc(-c3cccc(Cl)c3)o2)SC1=S (stereo not drawn) |  | 39.8 µM (active)
O=C(CN1CCC(NC(=O)C2CC2)CC1)Nc1ccccc1[N+](=O)[O-] | 13.5% (inactive) | 
COc1ccc(CCNC(=O)CCCCn2c(=O)c3ccccc3n(Cc3ccccc3)c2=O)cc1OC | 38.4% (inactive) | 
COc1cc(/C=C/C(=O)OCC(=O)Nc2cccc(Oc3ccccc3)c2)ccc1O | -1.38% (inactive) | 
COc1cccc(CNC(=O)CSc2c3c(nc4cc(Cl)ccc24)CCCC3)c1 | 47.5% (inactive) | 
COc1ccc(CCNS(=O)(=O)c2cc(-c3cc(C)no3)ccc2C)cc1OC | 38.1% (inactive) | 

SMILES | activity change, negative = inhibition | Potency
CCCNc1ncnc2c1c(-c1ccccc1)cn2-c1ccc(OCC)cc1 | 18% (inactive) | 
COc1ccccc1CNC(=O)C(=O)NCC(c1ccco1)S(=O)(=O)c1ccc(F)cc1 (stereo not drawn) |  | inactive
O=C(Nc1ccc(Br)cc1)c1ccc(Br)c(S(=O)(=O)NCc2ccccc2)c1 | -11% (inactive) | 
Cc1ccc(NC(=O)Cn2cnc3nc4c(cc3c2=O)CCCC4)cc1Cl | 20.7% [at 57 µM] (inactive) | 
CC(=O)Nc1ccc(S(=O)(=O)N2CCCC2C(=O)O)cc1 (stereo not drawn) | 22.7% (inactive) | 
CCN(CC)C(=O)CSc1nc2cc3c(cc2c(=O)n1CCCC(=O)NCc1ccc2c(c1)OCO2)OCO3 | 35.7% (inactive) | 
CCc1ccc(OCCCn2c(CCCNC(=O)C3CCCCC3)nc3ccccc32)cc1 | 27.3% [at 57 µM] (inactive) | 
Cc1ccc(NN=Nc2nc3c([nH]2)c(=O)n(C)c(=O)n3C)cc1 |  | 35.5 µM (active)
CCN(Cc1ccccc1)S(=O)(=O)c1ccc2c(c1)CCCN2C(C)=O | 17.3% [at 57 µM] (inactive) | 
CCCN1CCC(=O)N(C(CSc2ccc(C)cc2)Cc2ccccc2)CC1 (stereo not drawn) | 16.5% (inactive) | 
Cc1ccc(Nc2cc(C)nc3c(C)ccc([N+](=O)[O-])c23)cc1 |  | 22.4 µM (active)
O=C1C(Cl)=C(Oc2ccccc2)C(=O)c2ccccc21 |  | 2 µM (active)
COc1ccc(N2CCC(CNC(=S)Nc3c(C)cccc3C)C2)cc1 (stereo not drawn) |  | 20 µM (active)
Cc1ccc2cccc(NC(=O)c3cccc4ccccc34)c2n1 | 87.3% (inactive) | 
Oc1c(CN2CCOCC2)ccc(CN2CCOCC2)c1O |  | 15.8 µM (active)
Cc1ccc(NC2=NC(c3ccccc3)n3c(nc(C)cc3=O)N2)cc1 (stereo not drawn) | 41.3% (inactive) | 
COc1ccc(C(=O)COC(=O)CCCC(=O)Nc2cc(C(F)(F)F)ccc2Cl)cc1 | 29.1% (inactive) | 
Cc1cc([N+](=O)[O-])c(N2CCC[C@@H]2C(=O)O)c([N+](=O)[O-])c1 | 22.6% (inactive) | 
CCOC(=O)c1ccc(NC(=O)Cn2cc(S(=O)(=O)Cc3ccccc3F)c3ccccc32)cc1 | -1.75% (inactive) | 
COC(=O)c1ccc(NC(=O)CSc2n[nH]c(-c3ccccc3)n2)cc1 | 32.5% [at 57 µM] (inactive) | 
CC(=O)Nc1ccc(S(=O)(=O)N2N=NC3C2C2CC4C3(CN(C(=O)OC(C)(C)C)S4(=O)=O)O2)cc1 (stereo not drawn) | 33.6% (inactive) | 
COc1cc(C2c3c(oc4ccccc4c3=O)C(=O)N2c2nc(C)c(C)s2)ccc1O (stereo not drawn) | 12.1% (inactive) | 
CCOC(=O)N1CCc2c(sc3c2c(=O)n(-c2ccc(CC)cc2)c(=O)n3C)C1 | 46.1% (inactive) | 
Cc1csc(Nc2ccc(Cl)cc2)[n+]1-c1ccc(Cl)cc1 |  | 17.8 µM (active)
